Source: PubChem (National Center for Advancing Translational Sciences (NCATS))
JMJD2A Tudor = JMJD2A Tudor domain (human) inhibition. O75164. AID 504339. AlphaScreen JMJD2A-Tudor / H3K4me3 peptide binding. hit rate 4.4% among 390,000. Potency, µM (titrated, usually from 114 µM), for the others: at the highest dose activity change, negative = inhibition, most hits filed as inhibitors; further: potency means the concentration at half of the fitted maximal effect; on the % scale 0 is the no-effect control and ±100 the full control effect; nearly all actives have a fitted effect of over 50% in size
Target sequence (O75164 whole entry, looked up, the tested form may be a part): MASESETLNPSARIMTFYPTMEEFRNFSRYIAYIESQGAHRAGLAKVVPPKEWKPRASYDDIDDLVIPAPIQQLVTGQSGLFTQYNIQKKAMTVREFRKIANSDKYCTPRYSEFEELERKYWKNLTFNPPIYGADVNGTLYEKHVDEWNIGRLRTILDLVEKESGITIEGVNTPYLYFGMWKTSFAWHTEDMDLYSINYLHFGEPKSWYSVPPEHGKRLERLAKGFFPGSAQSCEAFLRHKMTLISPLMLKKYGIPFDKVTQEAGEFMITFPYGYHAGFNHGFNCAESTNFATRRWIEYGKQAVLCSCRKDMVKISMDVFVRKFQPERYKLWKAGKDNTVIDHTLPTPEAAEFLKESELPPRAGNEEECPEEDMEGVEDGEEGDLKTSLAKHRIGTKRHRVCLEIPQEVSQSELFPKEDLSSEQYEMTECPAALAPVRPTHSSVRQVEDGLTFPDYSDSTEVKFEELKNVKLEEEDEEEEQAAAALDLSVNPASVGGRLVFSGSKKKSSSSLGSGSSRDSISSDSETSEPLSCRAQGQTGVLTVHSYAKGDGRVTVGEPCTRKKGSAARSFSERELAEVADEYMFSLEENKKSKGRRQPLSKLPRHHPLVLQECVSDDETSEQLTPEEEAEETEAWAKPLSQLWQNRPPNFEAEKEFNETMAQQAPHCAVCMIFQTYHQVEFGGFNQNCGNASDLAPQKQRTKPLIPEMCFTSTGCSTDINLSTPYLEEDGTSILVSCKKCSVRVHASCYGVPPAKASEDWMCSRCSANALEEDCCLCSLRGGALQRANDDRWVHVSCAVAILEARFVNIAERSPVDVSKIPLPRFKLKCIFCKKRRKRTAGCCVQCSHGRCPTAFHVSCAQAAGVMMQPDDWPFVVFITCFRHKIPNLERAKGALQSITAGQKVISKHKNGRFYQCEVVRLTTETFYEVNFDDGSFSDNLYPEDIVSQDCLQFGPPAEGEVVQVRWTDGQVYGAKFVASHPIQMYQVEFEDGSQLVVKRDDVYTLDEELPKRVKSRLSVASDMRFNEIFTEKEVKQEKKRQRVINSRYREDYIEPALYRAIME
PLK1 PBD block = blocks phosphopeptide binding to human PLK1 polo-box domain; Potency, µM, for the others: max response, negative = inhibition, usual class: inhibitors; hit rate 2.8% among 360,000; Plk1 PBD binding of FITC phosphopeptide, fluorescence polarization; further: potency means the concentration at half of the fitted maximal effect; series mostly up to about 57 µM; on the % scale 0 is the no-effect control and ±100 the full control effect; nearly all actives have a fitted effect of over 65% in size
BAZ2B inh = BAZ2B (human) inhibition | hit rate 4.4% among 360,000 | Q9UIF8 | AlphaScreen BAZ2B-H3K14Ac peptide displacement | Potency, µM (highest dose often 114 µM), for the others: at the top dose activity change, negative = inhibition, usual class: inhibitors | AID 504333; further: potency means the concentration at half of the fitted maximal effect; on the % scale 0 is the no-effect control and ±100 the full control effect; nearly all actives have a fitted effect of over 60% in size
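BAZ2B 50 nM plus b-H3(5-23)K14Ac 50 nM, PBS pH 7.4/0.01% Tween-20, 30 min RT; compound added (max 110 uM), 30 min RT; streptavidin donor/Ni-chelate acceptor beads 10 ug/mL final, 20 min dark; AlphaScreen read.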
HP1b chromo inh = HP1-beta chromodomain-methylated histone interaction inhibition; AID 540317; hit rate 0.56% among 390,000; Potency, µM (highest dose often 114 µM), inactives show at the top dose activity change, negative = inhibition, most hits filed as inhibitors; P83916; AlphaScreen HP1-beta / biotin-H3K9me3 peptide binding; further: potency means the concentration at half of the fitted maximal effect; nearly all actives have a fitted effect of over 70% in size
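Compound inhibition of the preformed complex between 50 nM HP1-beta and 50 nM biotinylated H3K9me3 peptide was read by AlphaScreen. Buffer was PBS pH 7.4 with 0.01% Tween-20. Incubations ran 30 min at room temperature, with 10 ug/mL donor/acceptor beads.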
PI5P4Ka inh = blocks human PI5P4K alpha kinase activity. P48426. PI5P4Kalpha enzyme, ADP-Glo luminescence, 60 min; hits give low values. max response, %. hit rate 1.2% among 330,000; active means max response of -50% or lower; inconclusive means between -30% and -50%; inactive means -30% or higher; further: value at the top dose of about 77 µM; on the % scale 0 is the no-effect control and ±100 the full control effect
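ADP-Glo luminescence end-point after a 60 min room-temperature kinase reaction. PI5P4Kalpha and substrate in HEPES pH 7.4 buffer with EGTA, 0.1% CHAPS and 5% DMSO; ATP at 5 microM final.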
G9a block = blocks human histone lysine methyltransferase G9a; Q96KQ7; G9a H3K9 monomethylation, AlphaScreen, 2 h; Potency, µM (doses to about 102 µM), inactives show at the top dose activity, negative = inhibition, hits mostly inhibitors; hit rate 8.8% among 350,000; further: potency means the concentration at half of the fitted maximal effect; on the % scale 0 is the no-effect control and ±100 the full control effect; nearly all actives have a fitted effect of over 75% in size
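G9a (20 nM) was preincubated 15 min with compound, then reacted 2 h at room temperature with 500 nM biotin-H3K9 peptide and 20 µM SAM. Monomethyl-H3K9 detected by AlphaScreen using anti-H3K9me1 antibody.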
* hit, by the source's call; ? = inconclusive; nt = not tested or not shown; ! = a repeat was not active; [ ] = remark or other dose. The list is not random: actives were taken first. Their share in the collection is about 12%. Unless noted, the call rests on the fitted dose curve; in most records, active means well fitted curve in the direction sought with a large enough effect; inconclusive means small, poorly fitted or top-dose-only effect, or another doubt; inactive means no such curve, though single readings can be large; an effect the other way counts as inactive or inconclusive.

SMILES	JMJD2A Tudor	PLK1 PBD block	BAZ2B inh	HP1b chromo inh	PI5P4Ka inh	G9a block
Cc1ccccc1/C=N/Nc1nc2ccccc2[nH]1	-17%	-11%	-29%	12%	4	-40%
CCOC(=O)c1c(C)[nH]c(C)c1S(=O)(=O)N(C)CC(=O)Nc1ccc(C)cc1C	-9%	nt	-11%	22%	nt	0%[59 µM]
COc1ccc2ccccc2c1CN1CCSCC1	45µM*	6%	56µM*	?	-4	nt
Cc1ccc(NC(=O)C2CCN(S(=O)(=O)c3cnc[nH]3)CC2)cc1C	-12%	-9%	-5%	10%	-8	2%
COc1cc(/C=C(\C#N)C(=O)N2CCCCC2)ccc1O	-2%	5%	-4%	42%	-7	7%[59 µM]
CC(=O)N1CCC2(CC1)OC(=O)C(C)=C2C(=O)Nc1ccccc1C(F)(F)F	-17%	nt	-1%	15%	nt	9%[59 µM]
COc1cc(OC)cc(-c2nc3nc(C)c(CCC(=O)Nc4cc(C)cc(C)c4)c(C)n3n2)c1	5%	nt	-5%	35%	nt	3%[59 µM]
O=S(=O)(NCc1nc2cccnc2n1Cc1ccc(F)cc1)c1ccc2c(c1)CCCC2	4%	nt	7%	21%[57 µM]	nt	11%[59 µM]
Nc1cc(N)nc(SCC(=O)Nc2ccccc2)n1	3%	-2%	10%	47%	2	7%[59 µM]
O=Cc1cc(N=Nc2ccccc2Cl)ccc1O	25µM*	?	10µM*	?	?	10µM*
Cc1ccccc1CCNC(=O)c1ccc2c(c1)c(C)c(C)n2C	?	nt	?	-10%	nt	?
Cc1c(O)ccc(-c2n[nH]c(C(=O)O)c2-c2nc3ccccc3s2)c1O	-7%	-16%	?	24%	-23	45µM*
CCOC(=O)c1c(N)sc(C(O)(C(F)(F)F)C(F)(F)F)c1-c1ccccc1	?	27µM*	-1%	?	-3	-2%
CCOC(=O)N1CCC(N2C(=O)c3ccccc3C2Nc2cc(OC)c(OC)c(OC)c2)CC1 (centres undefined)	-18%	-12%	1%	24%	-15	?
Cc1ccc(-n2c(=O)[nH]c3sc4c(c3c2=O)CCCC4)cc1	-25%	nt	-15%	36%	nt	5%[59 µM]
COc1ccc(CCNC(=O)c2cc3cccc(OC)c3oc2=O)cc1OC	-18%	-3%	-4%	18%	-1	2%
CCOc1ccc(C(=O)Nc2cccc(-c3nc4cc(Cl)cc(Cl)c4o3)c2)cc1	-10%	nt	2%	25%	nt	11%[59 µM]
CC(C)(C)OC(=O)N1CCN(C(=O)c2[nH]cnc2C(=O)NCc2ccccc2)CC1	-11%	-2%	4%	23%	-4	12%[0.501 µM]
O=C(CSc1ccccn1)c1ccc(F)cc1	-15%	27µM*	10%	1%	nt	?
Cc1ccc(OCc2ccc(C(=O)N3CCCC3)o2)c([N+](=O)[O-])c1	-16%	-11%	-17%	8%	10	?
COc1ccc(-c2cc3c(nn2)-c2ccccc2C3=O)cc1	22µM*	24µM*	-14%	-8%	?	-5%
CSc1ccc(CN2CCc3c([nH]c4ccccc34)C2)cc1	3.2µM*	-4%	?	?	8	nt
CCOc1cc(/C=C(\C#N)C(=O)Nc2ccccc2C(=O)O)ccc1OC(=O)c1ccc(C)cc1	50µM*	19µM*	2%	14%	-4	nt
CCc1c(O)cc(=O)n(-c2ccccc2)c1-c1ccccc1	-40%	-7%	56µM*	-6%	?	?
O=C(NCc1n[nH]c(=S)n1-c1ccc(Br)cc1)c1ccc(S(=O)(=O)N2CCCCC2)cc1	-33%	-15%	-19%	-15%	2	7.9µM*
SMILES	JMJD2A Tudor	PLK1 PBD block	BAZ2B inh	HP1b chromo inh	PI5P4Ka inh	G9a block
COc1ccccc1N1CCN(c2csc3ccc(Cl)cc3c2=O)CC1	-20%	nt	-15%	27%[57 µM]	nt	1%[59 µM]
Cc1ccc(S(=O)(=O)N(CC(=O)Nc2ccccc2C(=O)O)c2ccc(Cl)cc2)cc1	-5%	38µM*	?	41%	?	-34%[59 µM]
CCS(=O)(=O)N1CCN(Cc2c[nH]c3ccccc23)CC1	1.1µM*	5%	56µM*	?	-6	14µM*
Oc1c(Br)cc(C2N=C(c3ccccc3Cl)NO2)cc1Br (centres undefined)	40µM*	-9%	-27%	?	?	36%[0.501 µM]
COc1ccc(-c2nnc(SCc3ccccn3)n2C)cc1	-11%[11.4 µM]	30µM*	-3%	-7%	-17	12%[59 µM]
O=C(NNC(=O)c1cc(S(=O)(=O)N2CCOCC2)c(Cl)cc1Cl)c1ccccc1F	-22%	-11%	nt	-8%	-16	nt
Cc1ccc(Sc2ccc(/C=C3/C(=O)NN(c4ccccc4)C3=O)o2)cc1	?	6µM*	?	6%	?	-24%[59 µM]
N#C/C(=C/c1ccc(C(=O)O)cc1)C(=O)Nc1ccccc1	-8%	-10%	7%	39%	-1	?
O=C1c2ccccc2NC(c2ccc([N+](=O)[O-])cc2)N1O (centres undefined)	0%	4%	-29%	13%	-4	56µM*
COc1ccc(C(C)C)cc1S(=O)(=O)NCc1ccccn1	2.2µM*	-12%	-4%	10%	nt	10%[12.7 µM]
S=c1nc(-c2ccccc2)[nH]c2ccccc12	-7%	-23%	-25%	48%	-11	50µM*
Cc1nc2[nH]c(=O)n(O)c(=O)c2s1	7.9µM*	0%	nt	8%	-6	nt
O=C(CSc1nnc(CNC(=O)c2ccccc2F)n1-c1ccccc1)Nc1ccccc1F	-7%	nt	-13%	15%	nt	-25%[59 µM]
